In the supplement of paper PMC8728848:
This excerpt belongs to a sample that is enriched for the strongest signals.

B1: RNase 1 (Bos taurus), P61823 (protein)
chain: MALKSLVLLSLLVLVLLLVRVQPSLGKETAAAKFERQHMDSSTSAASSSNYCNQMMKSRNLTKDRCKPVNTFVHESLADVQAVCSQKNVACKNGQTNCYQSYSTMSITDCRETGSSKYPNCAYKTTQANKHIIVACEGNPYVPVHFDASV
B2: Tim-4 (Mus musculus), Q6U7R4 (protein)
chain: MSKGLLLLWLVTELWWLYLTPAASEDTIIGFLGQPVTLPCHYLSWSQSRNSMCWGKGSCPNSKCNAELLRTDGTRIISRKSTKYTLLGKVQFGEVSLTISNTNRGDSGVYCCRIEVPGWFNDVKKNVRLELRRATTTKKPTTTTRPTTTPYVTTTTPELLPTTVMTTSVLPTTTPPQTLATTAFSTAVTTCPSTTPGSFSQETTKGSAFTTESETLPASNHSQRSMMTISTDIAVLRPTGSNPGILPSTSQLTTQKTTLTTSESLQKTTKSHQINSRQTILIIACCVGFVLMVLLFLAFLLRGKVTGANCLQRHKRPDNTEDSDSVLNDMSHGRDDEDGIFTL

Legend:
Assay in all cases: glycan array binding signal (z-score within array); higher = stronger binding
Conditions in all cases: glycan notation: IUPAC condensed, linker removed
Fuc(a1-2)Gal(b1-3)GalNAc = biological target: Fuc(a1-2)Gal(b1-3)GalNAc
Method in brief: (§1)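 Negative Z-scores can be read as non-binding. The Z-score is calculated within each array and then averaged across arrays of one protein sequence at different concentrations or buffers and across linkers. Arrays, 3228 in all, were curated from the Consortium for Functional Glycomics database and kept only where the protein sequence was available.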

[1] = biological target: Fuc(a1-2)Gal(b1-3)GalNAc(b1-3)Gal(a1-4)Gal(b1-4)Glc
Method in brief: as §1

[2] = biological target: Fuc(a1-2)Gal(b1-4)GlcNAc(b1-3)Gal(b1-4)GlcNAc
Method in brief: as §1

Gal(a1-4)Gal(b1-4)Gal = biological target: Gal(a1-4)Gal(b1-4)Gal
Method in brief: as §1

Gal(a1-4)Gal(b1-4)GalNAc = biological target: Gal(a1-4)Gal(b1-4)GalNAc
Method in brief: as §1

[3] = biological target: Gal(b1-3)GalNAc(b1-3)Gal(b1-4)Glc
Method in brief: as §1

Gal(b1-4)Glc6S = biological target: Gal(b1-4)Glc6S
Method in brief: as §1

[4] = biological target: Gal(b1-4)GlcNAc(b1-3)GalNAc
Method in brief: as §1

Gal6S(b1-4)Glc = biological target: Gal6S(b1-4)Glc
Method in brief: as §1

[5] = biological target: Man(a1-2)Man(a1-2)Man(a1-3)[Man(a1-2)Man(a1-6)[Man(a1-3)]Man(a1-6)]Man(b1-4)GlcNAc(b1-4)GlcNAc
Method in brief: as §1

Man(a1-3)[Man(a1-6)]Man = biological target: Man(a1-3)[Man(a1-6)]Man
Method in brief: as §1

[6] = biological target: Neu5Ac(a2-3)Gal(b1-3)GalNAc6S
Method in brief: as §1

[7] = biological target: Neu5Ac(a2-3)Gal(b1-4)GlcNAc(b1-3)Gal(b1-4)[Fuc(a1-3)]GlcNAc
Method in brief: as §1

Neu5Ac(a2-3)GalNAc = biological target: Neu5Ac(a2-3)GalNAc
Method in brief: as §1

[8] = biological target: Neu5Gc(a2-6)Gal(b1-4)GlcNAc
Method in brief: as §1

[9] = biological target: Fuc(a1-2)[Gal(a1-3)]Gal(b1-3)GlcNAc
Method in brief: as §1

[10] = biological target: Fuc(a1-2)[GalNAc(a1-3)]Gal(b1-4)[Fuc(a1-3)]GlcNAc
Method in brief: as §1

[11] = biological target: Fuc(a1-3)[Gal(b1-4)]GlcNAc(b1-3)Gal(b1-3)[Fuc(a1-4)]GlcNAc
Method in brief: as §1

[12] = biological target: Fuc(a1-3)[Gal(b1-4)]GlcNAc(b1-4)Gal(b1-4)[Fuc(a1-3)]GlcNAc
Method in brief: as §1

Fuc(b1-3)GlcNAc = biological target: Fuc(b1-3)GlcNAc
Method in brief: as §1

[13] = biological target: Gal(a1-3)[Gal(a1-4)]Gal(b1-4)GlcNAc
Method in brief: as §1

[14] = biological target: Gal(b1-3)[Fuc(a1-4)]GlcNAc(b1-3)Gal(b1-4)[Fuc(a1-3)]GlcNAc
Method in brief: as §1

[15] = biological target: Gal(b1-4)GalNAc(b1-3)[Fuc(a1-2)]Gal(b1-4)GlcNAc
Method in brief: as §1

[16] = biological target: Gal(b1-4)GlcNAc(b1-3)Gal(b1-4)GlcNAc(b1-3)Gal(b1-4)GlcNAc
Method in brief: as §1

[17] = biological target: Gal(b1-4)GlcNAc(b1-3)[Gal(b1-4)GlcNAc(b1-6)]GalNAc
Method in brief: as §1

Gal3S(b1-3)GalNAc = biological target: Gal3S(b1-3)GalNAc
Method in brief: as §1

Gal3S(b1-4)Glc6S = biological target: Gal3S(b1-4)Glc6S
Method in brief: as §1

Gal3S6S(b1-4)GlcNAc = biological target: Gal3S6S(b1-4)GlcNAc
Method in brief: as §1

GalNAc(a1-3)GalNAc = biological target: GalNAc(a1-3)GalNAc
Method in brief: as §1

[18] = biological target: GlcNAc(a1-3)Gal(b1-4)GlcNAc
Method in brief: as §1

[19] = biological target: GlcNAc(b1-3)[GlcNAc(b1-4)][GlcNAc(b1-6)]GlcNAc
Method in brief: as §1

[20] = biological target: Man(a1-2)Man(a1-2)Man(a1-3)[Man(a1-2)Man(a1-3)[Man(a1-2)Man(a1-6)]Man(a1-6)]Man(b1-4)GlcNAc(b1-4)GlcNAc
Method in brief: as §1

[21] = biological target: Neu5Ac(a2-3)Gal(b1-3)GlcNAc(b1-3)Gal(b1-4)GlcNAc
Method in brief: as §1

[22] = biological target: Neu5Ac(a2-3)Gal(b1-4)GlcNAc6S
Method in brief: as §1

[23] = biological target: Neu5Ac(a2-3)[Neu5Ac(a2-6)]GalNAc
Method in brief: as §1

[24] = biological target: Neu5Ac(a2-8)Neu5Ac(a2-8)Neu5Ac(a2-3)[GalNAc(b1-4)]Gal(b1-4)Glc
Method in brief: as §1

| Binder | glycan array binding signal (z-score) (Fuc(a1-2)Gal(b1-3)GalNAc) | glycan array binding signal (z-score) [1] | glycan array binding signal (z-score) [2] | glycan array binding signal (z-score) (Gal(a1-4)Gal(b1-4)Gal) | glycan array binding signal (z-score) (Gal(a1-4)Gal(b1-4)GalNAc) | glycan array binding signal (z-score) [3] | glycan array binding signal (z-score) (Gal(b1-4)Glc6S) | glycan array binding signal (z-score) [4] | glycan array binding signal (z-score) (Gal6S(b1-4)Glc) | glycan array binding signal (z-score) [5] | glycan array binding signal (z-score) (Man(a1-3)[Man(a1-6)]Man) | glycan array binding signal (z-score) [6] | glycan array binding signal (z-score) [7] | glycan array binding signal (z-score) (Neu5Ac(a2-3)GalNAc) | glycan array binding signal (z-score) [8] | glycan array binding signal (z-score) [9] | glycan array binding signal (z-score) [10] | glycan array binding signal (z-score) [11] | glycan array binding signal (z-score) [12] | glycan array binding signal (z-score) (Fuc(b1-3)GlcNAc) | glycan array binding signal (z-score) [13] | glycan array binding signal (z-score) [14] | glycan array binding signal (z-score) [15] | glycan array binding signal (z-score) [16] | glycan array binding signal (z-score) [17] | glycan array binding signal (z-score) (Gal3S(b1-3)GalNAc) | glycan array binding signal (z-score) (Gal3S(b1-4)Glc6S) | glycan array binding signal (z-score) (Gal3S6S(b1-4)GlcNAc) | glycan array binding signal (z-score) (GalNAc(a1-3)GalNAc) | glycan array binding signal (z-score) [18] | glycan array binding signal (z-score) [19] | glycan array binding signal (z-score) [20] | glycan array binding signal (z-score) [21] | glycan array binding signal (z-score) [22] | glycan array binding signal (z-score) [23] | glycan array binding signal (z-score) [24] |
| --- | --- | --- | --- | --- | --- | --- | --- | --- | --- | --- | --- | --- | --- | --- | --- | --- | --- | --- | --- | --- | --- | --- | --- | --- | --- | --- | --- | --- | --- | --- | --- | --- | --- | --- | --- | --- |
| B1 | -0.157 | 1.93 | -0.225 | 7.93 | 8.87 | 0.641 | -0.14 | -0.22 | -0.073 | -0.153 | -0.147 | -0.195 | -0.22 | -0.24 | -0.201 | – | – | – | – | – | – | – | – | – | – | – | – | – | – | – | – | – | – | – | – | – |
| B2 | -0.114 | – | – | – | – | – | – | – | – | – | – | – | – | – | – | 0.285 | 0.089 | 0.006 | -0.188 | -0.139 | -0.083 | -0.25 | -0.661 | -0.396 | -0.345 | 2.34 | 1.82 | 1.9 | -0.157 | -0.514 | 1.75 | 0.032 | -0.953 | -0.51 | -0.437 | 1.32 |
